Source: PubChem BioAssay
In the library only some 11% were active in any assay of this set; here they are far more common.
BAZ2B block: qHTS Assay for Inhibitors of BAZ2B | Bromodomain adjacent to zinc finger domain protein 2B (Homo sapiens), Q9UIF8 | AlphaScreen BAZ2B-H3K14Ac peptide displacement | Potency, µM (titrated, usually from 114 µM), actives largely listed as inhibitors | 360,000 tested, 4.4% active | AID 504333, 2011; note: nearly all actives have a fitted effect of over 60% in size
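BAZ2B 50 nM plus b-H3(5-23)K14Ac 50 nM, PBS pH 7.4/0.01% Tween-20, 30 min RT; compound added (max 110 uM), 30 min RT; streptavidin donor/Ni-chelate acceptor beads 10 ug/mL final, 20 min dark; AlphaScreen read.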
G9a inh: qHTS Assay for Inhibitors of Histone Lysine Methyltransferase G9a; Histone-lysine N-methyltransferase EHMT2 (Homo sapiens), Q96KQ7; G9a H3K9 monomethylation, AlphaScreen, 2 h; Potency, µM (series often up to 102 µM), actives largely listed as inhibitors; 350,000 tested, 8.8% active; AID 504332, 2011; note: nearly all actives have a fitted effect of over 75% in size
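Quantitative HTS format: methyltransferase activity on a biotin-tagged H3K9 peptide is measured by AlphaScreen, using a rabbit anti-monomethyl-H3K9 antibody with streptavidin donor and anti-IgG acceptor beads. Final levels are 20 nM enzyme, 500 nM peptide, 20 uM SAM; 2 h RT.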
JMJD2A Tudor inh: qHTS Assay for Inhibitors of JMJD2A-Tudor Domain | Lysine-specific demethylase 4A (Homo sapiens), O75164 | AlphaScreen JMJD2A-Tudor / H3K4me3 peptide binding | Potency, µM (doses to about 114 µM), actives largely listed as inhibitors | 390,000 tested, 4.4% active | AID 504339, 2011; note: nearly all actives have a fitted effect of over 50% in size
Target sequence (O75164 whole entry, looked up, the tested form may be a part): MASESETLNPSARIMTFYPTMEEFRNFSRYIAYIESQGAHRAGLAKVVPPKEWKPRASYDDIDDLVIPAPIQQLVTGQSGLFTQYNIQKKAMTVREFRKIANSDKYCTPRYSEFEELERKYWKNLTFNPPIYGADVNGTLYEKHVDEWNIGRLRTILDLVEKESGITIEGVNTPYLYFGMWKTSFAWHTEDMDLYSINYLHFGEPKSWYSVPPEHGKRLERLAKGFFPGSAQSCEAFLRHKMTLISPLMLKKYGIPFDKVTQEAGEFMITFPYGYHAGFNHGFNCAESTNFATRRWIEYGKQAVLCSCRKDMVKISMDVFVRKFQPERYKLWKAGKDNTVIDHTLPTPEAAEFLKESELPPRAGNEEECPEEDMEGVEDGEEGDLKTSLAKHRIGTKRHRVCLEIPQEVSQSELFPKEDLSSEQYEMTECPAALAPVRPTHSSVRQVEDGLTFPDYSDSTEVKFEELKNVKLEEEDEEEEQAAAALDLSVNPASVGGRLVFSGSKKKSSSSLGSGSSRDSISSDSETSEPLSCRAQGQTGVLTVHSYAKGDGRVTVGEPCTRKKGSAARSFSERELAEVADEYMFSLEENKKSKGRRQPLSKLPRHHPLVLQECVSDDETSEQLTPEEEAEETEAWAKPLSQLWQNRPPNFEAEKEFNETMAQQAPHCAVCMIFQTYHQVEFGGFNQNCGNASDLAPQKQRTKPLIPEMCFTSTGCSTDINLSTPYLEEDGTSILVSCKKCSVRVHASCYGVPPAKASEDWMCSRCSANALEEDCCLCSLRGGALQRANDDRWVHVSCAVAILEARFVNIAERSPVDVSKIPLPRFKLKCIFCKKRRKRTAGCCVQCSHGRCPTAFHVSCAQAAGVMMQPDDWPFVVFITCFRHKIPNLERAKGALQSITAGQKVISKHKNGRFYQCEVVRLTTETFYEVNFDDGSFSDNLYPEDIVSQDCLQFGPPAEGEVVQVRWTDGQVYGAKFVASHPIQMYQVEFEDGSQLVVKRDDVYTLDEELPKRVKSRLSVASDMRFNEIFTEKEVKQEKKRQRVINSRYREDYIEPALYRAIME
L3MBTL1 inh: qHTS Assay for the Inhibitors of L3MBTL1. Lethal(3)malignant brain tumor-like protein 1 (Homo sapiens), Q9Y468. AlphaScreen L3MBTL1–H3K9me1 peptide binding. Potency, µM (titrated, usually from 57.1 µM), most hits filed as inhibitors. 230,000 tested, 0.66% active; note: nearly all actives have a fitted effect of over 60% in size
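L3MBTL1 50 nM + b-AHA-H3(1-15)K9me1 75 nM, 30 min RT; compound added, 30 min RT; streptavidin donor/Ni-chelate acceptor beads 10 ug/mL each final, 30 min RT dark; AlphaScreen read.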
HP1b binding inh: HTS for Inhibitors of HP1-beta Chromodomain Interactions with Methylated Histone Tails; Chromobox protein homolog 1 (Homo sapiens), P83916; AlphaScreen HP1-beta / biotin-H3K9me3 peptide binding; Potency, µM (highest dose often 114 µM), actives largely listed as inhibitors; 390,000 tested, 0.56% active; note: nearly all actives have a fitted effect of over 70% in size
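AlphaScreen: HP1-beta (50 nM) preformed 30 min with biotin-H3(1-18)K9me3 peptide (50 nM) in PBS pH 7.4, 0.01% Tween-20. Compound added for 30 min at RT, then streptavidin donor/nickel chelate acceptor beads (10 ug/mL) for 30 min.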
Numbers stand for hits; i = inactive; ? = inconclusive; nt = not tested or not shown; [ ] = dose if it differs, or a comment. Calls come from the whole dose curve; as a rule, active = well fitted inhibition curve with a large enough effect; inconclusive = small, poorly fitted or top-dose-only effect; inactive = no such curve, though single readings can be large or run the other way.

SMILES | BAZ2B block | G9a inh | JMJD2A Tudor inh | L3MBTL1 inh | HP1b binding inh
C/C(=N\Nc1ccccc1C)c1cccnc1 | ? | 1.4µM | 50µM | nt | i
C=Cc1nc(Nc2cc(F)cc(F)c2)nc(NC2CCCC2)n1 | nt | nt | i | nt | nt
CCc1cccc(C)c1NC(=O)CN1C(=O)C2(SCC(=O)N2c2cccc(F)c2)c2ccccc21 (centres undefined) | i | i | i | nt | i
COc1ccc(-n2c(-c3ccc(Cl)cc3Cl)n[nH]c2=S)c(OC)c1 | i | nt | 13µM | i | i
COc1ccc(C2=C(C(C)=O)Sc3nnc(-c4ccc(C)cc4)n3N2C(C)=O)cc1OC | i | i | i | nt | i
COc1cc(CNCc2cccs2)ccc1OCc1ccccc1 | i | i | i | i | i
COC(=O)c1cc(-c2ccccc2)sc1N | ? | 4.5µM | ? | nt | ?
O=C(NCCCN1CCN(c2ccc(F)cc2)CC1)c1cnn(-c2ccc(F)cc2)c1-n1cccc1 | ? | ? | ? | nt | i
CCCSc1cc(NCCOC(C)=O)c([N+](=O)[O-])c2nonc12 | i | i | i | i | i
C=CCn1c(NS(=O)(=O)c2ccccc2)c(S(=O)(=O)c2ccc(C)cc2)c2nc3ccccc3nc21 | i | 2µM | i | 3.5µM | i
Cc1cc(S(=O)(=O)N2CCN(CC(=O)N(C)Cc3ccccc3)CC2)ccc1Br | i | 56.2µM | i | i | i
COc1ccc(S(=O)(=O)N(CC(=O)N2CCN(c3ccccc3OC)CC2)c2ccccc2)cc1 | i | ? | i | i | i
COc1cc(OC)c(NC(=O)c2nn(-c3ccc(C)cc3)c(=O)c3c2c2ccccc2n3C)cc1Cl | nt | i | i | nt | i
COc1ccccc1C(=O)COC(=O)c1cc([N+](=O)[O-])ccc1N1CCOCC1 | i | ? | i | i | i
COc1ccccc1C(=O)NCc1ccco1 | i | nt | i | i | i
Brc1ccc(N/N=C(/N=Nc2nn[nH]n2)c2ccccc2)cc1 | 11µM | 11µM | 13µM | ? | 13µM
COc1ccc(Cc2n[nH]c(=S)o2)cc1 | i | nt | 32µM | i | i
CCOc1ccccc1CNC(=O)CCn1c(=O)c2cccn2c2ccc(F)cc21 | i | i | i | nt | i
Oc1ccc(C=NNc2ccccn2)c(O)c1 | nt | nt | 20µM | nt | i
COc1cc(OC)c(NC(=O)Cn2c(=O)nc(-c3ccccc3)c3ccccc32)cc1Cl | i | i | i | nt | i
Nc1nc(SCC(=O)Nc2cc(-c3ccccc3)nn2-c2ccccc2)n[nH]1 | i | i | i | nt | i
N#CCCSc1ccccc1NC(=O)c1ccc(S(=O)(=O)N2CCCC2)cc1 | i | 10µM | nt | i | nt
Cc1ccc2cc(C)c3nnc(SCC(=O)c4cccs4)n3c2c1C | i | 35µM | ? | i | i
O=S(=O)(/N=C/c1c(O)ccc2ccccc12)c1cccs1 | i | 1.4µM | nt | nt | nt
Cc1nc(SCC(=O)N2CCN(c3ccccc3)CC2)n[nH]1 | i | 40µM | i | nt | i
SMILES | BAZ2B block | G9a inh | JMJD2A Tudor inh | L3MBTL1 inh | HP1b binding inh
Cn1ccc2cc(S(=O)(=O)N3CCCN(C(=O)Nc4ccccc4Br)CC3)ccc21 | i | i | i | nt | i
CN1CCN(CC(=O)NN(Cc2ccccc2)c2ccccc2)CC1 | i | nt | 7.94µM | nt | ?
CCOc1ccc(CNC(=O)c2ccc(NC(=O)N3CCSc4ncccc43)cc2)cc1OC | i | i | i | nt | i
COc1ccc(C2C(C#N)=C(N)Oc3cc(C)n(Cc4ccco4)c(=O)c32)cc1 (centres undefined) | i | 25µM | i | nt | i
C/C(=N\Nc1ccc(F)cc1F)c1ccccc1O | i | 14µM | i | i | i
Cc1ccc(-c2nn(-c3cccc([N+](=O)[O-])c3)c3c2cnc2ccc(F)cc23)cc1 | i | i | i | nt | i
COc1ccccc1NC(=O)Cn1c(=O)c(CNc2ccc(C)cc2)cc2cc3c(cc21)OCCO3 | ? | ? | ? | nt | i
CC1CCC2(CC1)Nc1ccccc1C(=O)N2c1ccccc1 (centres undefined) | i | 71µM | i | nt | i
c1cn(CCCNC2CCCCCCC2)cn1 | nt | nt | 39.8µM | nt | ?
CCCCCn1ncc2c3sc(C)cc3n(C)c2c1=O | nt | nt | i | nt | nt
CCOC(=O)c1c(C)c(C(=O)NCCOC)c(C)n1CC | i | i | i | i | i
COc1ccc(NC(=S)NCCCCCC(=O)C[N+](=O)[O-])cc1 | ? | 22µM | i | nt | ?
CCOc1ccc(/C=C(\C)C(=O)c2c(C)cc(C)[nH]c2=O)cc1 | i | i | i | i | i
C=CCN(C(=O)CSc1nc2c(sc3ccccc32)c(=O)n1CCN(CC)CC)c1ccccc1 | ? | 44.7µM | ? | nt | i
O=c1c(N2CCN(c3cccc(C(F)(F)F)c3)CC2)csc2ccccc12 | i | ? | 44.7µM | nt | i
O=C(C1CCCN(S(=O)(=O)c2ccc(F)cc2)C1)N1CCOCC1 (centres undefined) | nt | nt | i | nt | i
COc1cc(NC(=O)c2ccccc2)c(OC)cc1NC(=O)CN1C(=O)N(C)C2(CCCCC2)C1=O | ? | 79µM | ? | i | i
C=CCN1CCN(C(c2cc(OC)ccc2OC)c2nnnn2CC2CCCO2)CC1 (centres undefined) | nt | 13µM | i[11.4 µM] | i | i
CC(=O)/C(N=Nc1ccc(C(=O)O)cc1[N+](=O)[O-])=C(\C)O | 56.2µM | ? | i | nt | i
COc1cnc(-c2ccccn2)nc1Sc1ccccc1Cl | i | i | ? | i | i
CCOC(=O)c1c(NC(=O)CSc2nnc(N)s2)sc(C)c1-c1ccc(C)cc1 | i | 40µM | ? | i | i
O=S(=O)(c1ccc(F)cc1)N1CCN(c2nc(-c3cccc(Br)c3)nc3ccccc23)CC1 | nt | nt | i | nt | i
CC1CCN(C2=C(NS(=O)(=O)c3ccccc3)C(=O)c3ccccc3C2=O)CC1 | 6.3µM | 4µM | 14µM | 11µM | 14µM
CC(C)N1CCC(N2CCN(CCCn3cccn3)CC2CCO)CC1 (centres undefined) | i | i | i | i | i
Cc1ccc(-c2cn(CCN)c(-c3ccncc3)n2)cc1 | ? | i[2.33 µM] | ? | i | i
Cc1cc(C)cc(-n2cnc3cc(C(=O)NCCc4ccccc4)ccc32)c1 | i | i | i | nt | i
CCOC(=O)C1=C(O)C(=O)C(C(=O)OCC)C1 (centres undefined) | nt | nt | 10µM | nt | ?
